# Source: PubChem
# Hits are enriched below; roughly 12% of the tested compounds scored in any of these assays.
# Marburg entry inh: inhibitors of Marburg virus binding or cell entry. Marburg virus pseudotyped entry inhibition, cell reporter. Potency, µM (titrated, usually from 37.8 µM), inactives show at the highest dose activity change, negative = inhibition, usual class: inhibitors. hit rate 1.8% among 300,000; calls by dose curve; tested in HEK293 cells; note: potency is the fitted concentration of half-maximal effect; % is set by controls: 0 for no effect and ±100 for the full control effect
# LASV entry inh: inhibitors of Lassa virus binding or cell entry; hit rate 1.2% among 300,000; AID 540256; Potency, µM (titrated, usually from 37.9 µM), inactives show at the top dose activity change, negative = inhibition, usual class: inhibitors; Lassa virus pseudotype entry inhibition, cell reporter; calls by dose curve; tested in HEK293 cells; note: potency is the fitted concentration of half-maximal effect; % is set by controls: 0 for no effect and ±100 for the full control effect; nearly all actives have a fitted effect of over 50% in size
# Shiga toxin inh: Shiga toxin inhibition; hit rate 9.2% among 290,000; inhibition, % at 38.7 µM; AID 2315; Vero cells, Shiga toxin protein synthesis inhibition reporter; in the data active = inhibition mostly above about 28%, no sharp cut-off; inactive = mostly below about 43%; note: 0% is about no effect
# Cycloheximide cs: affects cycloheximide protein synthesis inhibition readout, counter-screen; cell reporter, cycloheximide protein synthesis inhibition counterscreen; max response, %; hit rate 12% among 300,000; AID 2314; in the data active = max response mostly above about 13%, no sharp cut-off; inactive = mostly below about 14%; note: read at 38.3 µM for the half of the compounds with a filed dose; 0% is about no effect
# Numbers without * were called inactive; ? = inconclusive; nt = not tested or not shown; + = active, no number; [ ] = remark or other dose.
SMILES,Marburg entry inh,LASV entry inh,Shiga toxin inh,Cycloheximide cs
COc1ccc(-c2cc3ccc(OCC(=O)NCC4CCC(C(=O)O)CC4)cc3oc2=O)cc1 (configuration not stated),nt,nt,28.9*,26.9*
CN(CCCC(=O)NCCc1ccccc1)S(=O)(=O)c1ccc([N+](=O)[O-])cc1,-15.8%[46.1 µM],-25.1%[46.1 µM],-5.4,-1.4
CC(=O)Nc1ccc(C(=O)OCc2ccccc2Br)cc1,-6.9%[46.1 µM],-0.5%[46.1 µM],58.5*,27.1*
CCCCN1C(=O)/C(=C2\SC(N3CCOCC3)=NC2=O)c2ccccc21,nt,nt,98.6*,28.5*
COc1ccccc1CNC(=O)[C@H](C)NC(=O)C1CCN(C(=O)[C@@H](N)C(C)C)CC1,nt,nt,1.2,-2.7
COC(=O)c1ccc(-c2ccc(Cl)cc2)nc1C,?,?,36.7*,94.5*
Cn1nc(C(=O)Nc2nc3ccccc3[nH]2)c2ccccc2c1=O,-18.7%,19.5%,33.1,28.6*
COc1ccccc1Nc1c2c(nc3ccc(NC(=O)c4cccc(OC)c4OC)cc13)CCCC2,?,7.94µM*,nt,nt
Cn1c(/N=C/c2c[nH]c3ccccc23)nc2ccccc21,-8.1%,11.4%,17.6,2.4
CN(CC(=O)Nc1ccc(OC(F)(F)F)cc1)C(=O)c1ccccc1SCC(=O)N1CCCC1,0.2%,-2.9%,nt,nt
COc1ccc2c(CNC3CCC(C)CC3)c(C(=O)O)n(Cc3ccccc3)c2c1 (configuration not stated),nt,-16.7%[46.1 µM],nt,nt
Cn1c2ccccc2c2cc([N+](=O)[O-])ccc21,-5.7%,-1.5%,26.3,-2.3
Cc1cc(NC(=O)c2ccccc2)cc(NC(=O)c2ccccc2)c1C,19.6%,18.4%,nt,1.1
c1ccc(CNc2nc3ccccc3[nH]2)cc1,?,?,173.7,25.5*
O=C(c1ccccc1)c1cc(F)c(N2CCOCC2)cc1Cl,?,-7.5%,23.4,15.3
CC(C)(C)NC(=O)NC(=O)C[n+]1ccc(Cc2ccc([N+](=O)[O-])cc2)cc1,nt,nt,-3.8,-4.9
CCOc1ccccc1C(=O)Nc1cccc2cccnc12,?,4.4%[46.1 µM],19.0*,20.3*
CCOc1ccc(C(=O)NCCc2ccc3c(c2)OCCO3)cc1,8.3%[46.1 µM],-12.9%,20.5,9.2
Brc1c(CSc2nc3ccccc3o2)nc2ncccn12,24.0%[46.1 µM],22.9%,57.8,39.7*
c1ccc(-c2nn3c(Cn4nnc5ccccc54)nnc3s2)nc1,19.0%,6.3%,8.0,6.3
Cc1cc(N2CCCC2)nc2ccc(NC(=S)NC(C)C)cc12,?,15.1%,9.7,15.5
O=C1Nc2ccccc2/C1=C/c1ccccc1F,-7.6%[46.1 µM],0.9%[46.1 µM],28.2,13.1*
CCn1c(O)c(/C=C2\C=NN=C2c2ccc(C)cc2)sc1=S,1.1%[46.1 µM],2.6%,-4.1,-1.6
COc1ccc(CCN2CC(C(=O)NCCN3CCOC3=O)CCC2=O)cc1 (configuration not stated),8.7%,-1.8%,0.3,-2.2
Cc1csc(NC(=O)c2ccc(N3CCCC3=O)cc2)n1,1.64µM*,?,16.6,7.2
SMILES,Marburg entry inh,LASV entry inh,Shiga toxin inh,Cycloheximide cs
COc1ccc(/C(N)=N/OC(=O)Cc2ccc(C)cc2)cc1OC,-1.8%,?,-5.2,15.4*
CCCCN(CC)C(=O)CCn1c(=O)c2cccn2c2cccnc21,nt,-15.5%[46.1 µM],nt,nt
CSc1ccc(/C=C/C(=O)c2ccc(O)cc2)cc1,-19.7%,-32.0%,90.6*,43.8*
COc1ccccc1Nc1nc(-c2cccc([N+](=O)[O-])c2)cs1,nt,nt,59.4,46.7*
COc1ccc(N2CCN(C(=O)CC34CC5CC(CC(C5)C3)C4)CC2)c([N+](=O)[O-])c1,2.8%,?,-3.9,2.6
COc1ccc(OC)c(Cc2nnc(CCC(=O)N3CCCCC3)o2)c1,?,14.5%,73.0*,22.5*
CC(=O)COc1ccc2cc(-c3ccccc3)c(=O)oc2c1,?,0.3%[46.1 µM],72.7*,42.0*
CCN(C1CCS(=O)(=O)C1)S(=O)(=O)c1ccc(OC)c(OC)c1 (configuration not stated),0.1%,-3.1%,nt,nt
Cc1ccc(SCCCCN2CCOCC2)cc1,?,11.8%[46.1 µM],16.9,6.9*
COc1ccc(N2CCN(C(=O)CNC(=O)c3cccs3)CC2)cc1,nt,nt,-3.9,0.9
N#CCCn1nc(-c2ccc([N+](=O)[O-])cc2)cc1Nc1ccccc1NC(=O)C(F)(F)F,?,-27.0%,3.3,6.9
O=C(COC(=O)C1CCN(/C=C/C(=O)C(F)(F)F)CC1)Nc1cccc(F)c1,?,?,17.1,-1.6
COc1cnc(-c2ccccn2)nc1Oc1ccccc1Cl,9.9%,-6.0%,34.1,29.6*
CCCCNC(=O)CCC(=O)Nc1ccc2nc(N3CCCCC3)cc(C)c2c1,nt,nt,63.0*,31.0*
CCOc1cc(/C=C/c2ccc3cccc([N+](=O)[O-])c3n2)ccc1O,?,?,19.2,12.8*
CN(C)S(=O)(=O)c1cccc(-c2nn(-c3ccccc3)cc2/C=C(\C#N)c2nc3ccccc3[nH]2)c1,?,-8.1%,-7.8,6.0
Clc1ccc(CSc2ncn(-c3ccccc3)n2)cc1,-10.3%,5.1%,-7.5,31.3*
CC(=O)Nc1ccc(S(=O)(=O)NCCC(=O)Nc2ccc(C)c(F)c2)cc1,?,11.4%[46.1 µM],4.2,-3.7
CCSc1nnc(NC(=O)NC2CCCCC2)s1,?,21.3%[46.1 µM],48.9*,35.7*
Cc1cc2c(cc(C(=O)OCC(=O)NCc3ccco3)n2C)s1,-26.9%,?,43.7,14.7*
Cc1c(C)n(CCO)c2ncnc(Nc3ccc(F)cc3)c12,?,23.4%[46.1 µM],68.7*,17.6
O=c1cc(-c2ccccc2)n(S(=O)(=O)c2ccccc2)o1,-2.3%,21.0%,-8.9,16.5*
COC1=C(C(=O)c2ccccc2)C(=O)[C@@]2(CC=C(C)C)C[C@@H]([S+](=O)([O-])c3ccccc3)C(C)(C)[C@@]1(CC=C(C)C)C2=O,-16.6%[14.2 µM],?,nt,nt
Cc1cc(C)c2nc(N3C(=O)C(O)=C(C(=O)c4ccco4)C3c3ccco3)sc2c1 (configuration not stated),-4.5%[46.1 µM],-25.2%[46.1 µM],25.8,1.8
Cc1ccc(NC(=O)NCc2ccccn2)c(C)c1,-10.3%[46.1 µM],7.2%[46.1 µM],-5.7,2.6
SMILES,Marburg entry inh,LASV entry inh,Shiga toxin inh,Cycloheximide cs
O=C(N/N=C/c1ccccc1F)C(=O)N1CCCCCC1,19.1%[46.1 µM],0.7%[46.1 µM],34.5*,24.3*
Cc1ccc(NC(=O)CCC(=O)NNC(=O)c2cccs2)cc1C,19.7%,?,-15.0,17.5
Cc1ccc(-c2nn3c(-c4ccccc4C)nnc3c3ccccc23)cc1,-4.4%[46.1 µM],-1.3%[46.1 µM],nt,nt
Cc1ccc(NC(=O)N2CCC(C(N)=O)CC2)cc1,?,?,27.3,-1.5
Fc1ccc(-c2nnc(-c3ccc(Cl)cc3Cl)o2)cc1,nt,nt,42.7*,22.4*
CC(C)(C)OC(=O)N1CCC(c2c(C(=O)N3CCN(c4ccccc4F)CC3)cnn2C(C)(C)C)CC1,nt,-29.2%[46.1 µM],nt,nt
Cc1ccnc(-n2c(C)nc3ccccc3c2=O)c1,20.6%,5.0%,44.2,12.4*
COc1ccc(CNC(=O)CN2CCN(c3ccc(F)cc3)CC2)cc1,nt,nt,-2.4,-2.9
O=C(OCc1cc([N+](=O)[O-])cc2c1OCOC2)c1ccc2ccccc2n1,5.5%[46.1 µM],9.5%,2.3,6.5
N#Cc1ccccc1OCC(=O)N1CCN(c2ccccc2F)CC1,13.4%[46.1 µM],nt,nt,nt
Cc1ccc(C(=O)OCC(=O)c2c[nH]c3ccccc23)cc1,?,17.3%,81.2*,48.1*
O=C(/C=C/c1c(Cl)nc2ccccn12)Nc1ccc(F)cc1,6.6%[46.1 µM],?,12.3,14.8*
CNC(=O)COC(=O)/C=C/c1cccc(F)c1,nt,nt,-1.8,2.5
